A selection: hits, their analogues and other compounds. The true share with any hit is near 5.9%.
TrxR1 substrate – substrates of rat thioredoxin reductase 1; O89049; purified TrxR1 substrate turnover, NADPH consumption readout; Potency, µM (titrated, usually from 114 µM), for the others: top-dose activity change, negative = substrate turnover; 390,000 compounds, 0.01% hits; note: potency is the fitted concentration of half-maximal effect; % is set by controls: 0 for no effect and ±100 for the full control effect; nearly all actives have a fitted effect of over 50% in size
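Rat TrxR1, dispensed at 90 nM, was prereduced with 400 uM NADPH (final) for 5 min at ~22 deg C, then incubated with compound 15 min before 400 uM selenite. A first-read NADPH fluorescence drop versus no-compound background flagged substrates.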
RORg inh – inhibitors of mouse ROR gamma transcriptional activity; P51450; 310,000 compounds, 5.4% hits; Potency, µM (titrated, usually from 53.6 µM), without a hit: at the highest dose activity change, negative = inhibition, most hits filed as inhibitors; Drosophila S2 Gal4-RORgamma UAS-luciferase reporter, 20 h; note: potency is the fitted concentration of half-maximal effect; % is set by controls: 0 for no effect and ±100 for the full control effect; nearly all actives have a fitted effect of over 60% in size
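Using a luciferase readout, inhibitors were identified by reduced reporter activity in Drosophila cells coexpressing a copper-inducible Gal4–ROR gamma fusion and UAS-driven Photinus luciferase, incubated 20 hr after 700 uM copper sulfate.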
GALK inh – blocks human galactokinase activity; P51570; Potency, µM (highest dose often 57.5 µM), inactives show top-dose activity change, negative = inhibition, most hits filed as inhibitors; Purified GALK, Kinase-Glo residual ATP luminescence; 270,000 compounds, 0.007% hits; note: potency is the fitted concentration of half-maximal effect; % is set by controls: 0 for no effect and ±100 for the full control effect
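ATP-depletion format; final 35 uM ATP, 100 uM D-galactose, 5 nM enzyme; pH 8.0 HEPES/Mg2+ buffer; 60 min RT; luminescence read 10 min after detection reagent.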
VP16 counter – counter-screen for ROR gamma inhibitors: Gal4-VP16 reporter; Potency, µM (doses to about 53.6 µM), without a hit: top-dose activity, negative = inhibition, actives largely listed as inhibitors; AID 2546; Drosophila S2 Gal4-VP16 UAS-luciferase, luminescence, 20 h; 310,000 compounds, 3.5% hits;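 note: Gal4-VP16 expression switched on by copper sulfate through the metallothionein promoter; potency is the fitted concentration of half-maximal effect; % is set by controls: 0 for no effect and ±100 for the full control effect; nearly all actives have a fitted effect of over 50% in size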
TrxR1 inh-1 – rat TrxR1 inhibition. O89049. 390,000 compounds, 1% hits. AID 588453. recombinant rTrxR1, NADPH fluorescence consumption, selenite substrate. Potency, µM (highest dose often 114 µM), for the others: at the highest dose activity change, negative = inhibition, actives largely listed as inhibitors; note: potency is the fitted concentration of half-maximal effect; % is set by controls: 0 for no effect and ±100 for the full control effect; nearly all actives have a fitted effect of over 65% in size
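Rat TrxR1 (90 nM in the dispensed reagent) was pre-reduced with 400 uM NADPH for 5 min at room temperature, then incubated with compound for 15 min. After 400 uM selenite was added, NADPH fluorescence (Ex 340/Em 450 nm) was followed for 8 min.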
Coupling enz – inhibits coupling enzyme system, counter-screen for aldolase hits; coupling enzyme system counterscreen, AmpLite Red fluorescence; 290,000 compounds, 0.67% hits; activity change, negative = inhibition, % at 58.2 µM, hits read low; in the data active = activity change below about -30%; note: % is set by controls: 0 for no effect and ±100 for the full control effect
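Counterscreen lacking aldolase: glyceraldehyde-3-phosphate coupling-enzyme reagent preincubated 10 min at RT with compound (at 57.5 uM final), then substrate/coupling system with AmpLite Red added; fluorescence read at 525/598 nm after 20 min RT.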
CASP1 redox cat – inhibits human caspase-1 in catalase buffer, redox counter-screen. shares compounds with Coupling enz. caspase-1 Ac-WEHD-AFC fluorescence rate, catalase buffer. Potency, µM (series often up to 57.5 µM), inactives show at the top dose activity change, negative = inhibition, actives largely listed as inhibitors. 30 tested, under 10 active; active = well fitted inhibition curve with a large enough effect in the main read-out, with a control signal flat; inconclusive = small, poorly fitted or top-dose-only effect, or a change in a side signal; inactive = no such curve, though single readings can be large or run the other way
Target sequence (P29466 120-297 limits assumed): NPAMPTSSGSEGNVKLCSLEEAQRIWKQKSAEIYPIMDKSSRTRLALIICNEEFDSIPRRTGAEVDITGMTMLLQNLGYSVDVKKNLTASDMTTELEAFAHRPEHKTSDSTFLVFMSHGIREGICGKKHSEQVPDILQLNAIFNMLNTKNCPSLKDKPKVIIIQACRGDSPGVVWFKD
Target sequence (P29466 317-404 limits assumed): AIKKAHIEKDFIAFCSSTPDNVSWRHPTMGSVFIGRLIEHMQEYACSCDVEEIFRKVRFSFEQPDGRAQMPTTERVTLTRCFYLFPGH
Casp1 confirm – blocks human caspase-1 activity in concentration-response. shares compounds with Coupling enz. Potency, µM (series often up to 57.5 µM), without a hit: at the highest dose activity change, negative = inhibition, most hits filed as inhibitors. purified caspase-1, fluorogenic substrate cleavage. 60 compounds, 20% hits; active = well fitted inhibition curve with a large enough effect in the main read-out, with a control signal flat; inconclusive = small, poorly fitted or top-dose-only effect, or a change in a side signal; inactive = no such curve, though single readings can be large or run the other way
CASP7 inh CRC – confirmation of allosteric or competitive inhibitors of human caspase-7 | shares compounds with Coupling enz | recombinant caspase-7, fluorogenic substrate cleavage | Potency, µM (doses to about 57.5 µM), without a hit: top-dose activity change, negative = inhibition, hits mostly inhibitors | 60 tested, under 10 active | AID 897; active = well fitted inhibition curve with a large enough effect in the main read-out, with a control signal flat, not every such curve was filed as active; inconclusive = small, poorly fitted or top-dose-only effect, or a change in a side signal; inactive = no such curve, though single readings can be large or run the other way
Target sequence (P55210 24-198 limits assumed): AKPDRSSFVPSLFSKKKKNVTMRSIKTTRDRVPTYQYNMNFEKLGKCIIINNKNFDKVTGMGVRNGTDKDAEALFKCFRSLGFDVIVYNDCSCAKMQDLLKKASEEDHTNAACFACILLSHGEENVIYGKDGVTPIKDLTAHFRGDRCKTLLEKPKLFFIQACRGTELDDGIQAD
Target sequence (P55210 207-303 limits assumed): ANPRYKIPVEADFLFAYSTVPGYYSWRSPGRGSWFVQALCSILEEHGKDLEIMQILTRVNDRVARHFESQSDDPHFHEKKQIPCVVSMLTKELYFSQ
Casp7 cysteine – counter-screen for redox active caspase-7 inhibitors: cysteine buffer; shares compounds with Coupling enz; caspase-7 enzyme with cysteine, fluorogenic substrate, redox counterscreen; Potency, µM (doses to about 57.5 µM), for the others: at the top dose activity change, negative = inhibition, actives largely listed as inhibitors; 60 tested, under 10 active; AID 908; active = well fitted inhibition curve with a large enough effect in the main read-out, with a control signal flat; inconclusive = small, poorly fitted or top-dose-only effect, or a change in a side signal; inactive = no such curve, though single readings can be large or run the other way
CASP7 redox cat – caspase-7 inhibition with catalase present. shares compounds with Coupling enz. Caspase-7 Ac-DEVD-AFC fluorescence rate, catalase buffer. Potency, µM (top dose mostly 57.5 µM), without a hit: top-dose activity, negative = inhibition, usual class: inhibitors. 30 tested, under 10 active. AID 909; active = well fitted inhibition curve with a large enough effect in the main read-out, with a control signal flat; inconclusive = small, poorly fitted or top-dose-only effect, or a change in a side signal; inactive = no such curve, though single readings can be large or run the other way
Casp1 cysteine – caspase-1 inhibition with cysteine present | shares compounds with Coupling enz | Potency, µM (series often up to 57.5 µM), inactives show at the highest dose activity change, negative = inhibition, most hits filed as inhibitors | recombinant caspase-1, fluorogenic substrate, cysteine buffer | 60 tested, under 10 active; active = well fitted inhibition curve with a large enough effect in the main read-out, with a control signal flat; inconclusive = small, poorly fitted or top-dose-only effect, or a change in a side signal; inactive = no such curve, though single readings can be large or run the other way
GR inh – counter-screen for TrxR1 inhibitors: human glutathione reductase inhibition | shares compounds with TrxR1 inh-1 | purified GR, DTNB reduction absorbance 405 nm kinetic | activity change, negative = inhibition, % at 57.1 µM | 55 tested, under 10 active | AID 652020
TrxR1 inh-2 – rat TrxR1 inhibition, primary screen retest. shares compounds with TrxR1 inh-1. recombinant TrxR1, NADPH fluorescence consumption, selenite substrate. Potency, µM, hits mostly inhibitors. 55 compounds, 50% hits. AID 652023
TrxR1 insulin MOA – inhibits TrxR1-driven insulin reduction; shares compounds with TrxR1 inh-1; AID 652037; TrxR1 Trx-coupled insulin reduction, NADPH absorbance 340 nm; 55 compounds, 20% hits; Potency, µM;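 active = compounds with a measured potency under 100 micromolar; inconclusive = filed, but no rule given; inactive = potency at or above that, or unmeasurable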
TrxR1 inh-3 – rat thioredoxin reductase 1 inhibition, DTNB assay; shares compounds with TrxR1 inh-1; purified TrxR1, DTNB reduction, A412; Potency, µM; 55 compounds, 90% hits; AID 652256;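 active = a half-inhibiting concentration could be measured and was below 100 µM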
Active calls of the source: *; ? = inconclusive; / = no result given; [ ] = remark or other dose. Unless noted, calls come from the whole dose curve; as a rule, active = well fitted curve in the direction sought with a large enough effect; inconclusive = small, poorly fitted or top-dose-only effect, or another doubt; inactive = no such curve, though single readings can be large; an effect the other way counts as inactive or inconclusive.

SMILES	TrxR1 substrate	RORg inh	GALK inh	VP16 counter	TrxR1 inh-1	Coupling enz	Casp1 confirm	CASP7 inh CRC	Casp7 cysteine	Casp1 cysteine	others
COc1cc2c(cc1O)C[C@H]1c3c(cc(OC)c(O)c3-2)CCN1C	/	-35.2%	/	-13.4%	/	-11.8	31.6µM*	-67.7%	-3.9%	-4.7%
Cc1cccc(CN2C(=O)CN=C(c3ccccc3)c3ccccc32)c1	-17.0%[57.1 µM]	/	/	/	-19.2%[57.1 µM]	/	/	/	/	/
O=C1C=CC2C3C(=O)N(c4ccccc4)C(=O)C3C1N2Cc1ccccc1 (configuration not stated)	5.7%[11.4 µM]	/	/	/	3.55µM*	/	/	/	/	/	GR inh=-0.9;TrxR1 inh-2=?;TrxR1 insulin MOA=17µM*;TrxR1 inh-3=1.49µM*
COc1cc2c(cc1OC)-c1c(OC)c(OC)c(C=O)c3c1[C@H](C2)N(C)CC3	/	-0.6%	/	1.5%	/	-21.9	?	-17.1%	-4.1%	?
O=C(Cn1nc(-c2ccccc2)ccc1=O)N1CCC2(CC1)OCCO2	9.9%[57.1 µM]	10.7%	-1.3%	-5.6%	20.5%	1.7	/	/	/	/
CC(C)CCn1c(N)c(C(=O)NCc2cccs2)c2nc3ccccc3nc21	97.6%[57.1 µM]	13.1%	-1.4%	-10.5%	49.2%[57.1 µM]	-20.5	/	/	/	/
C[C@]12C/C(=C/O)C(=O)C[C@@H]1CC[C@@H]1[C@@H]2CC[C@@]2(C)[C@H]1CC[C@]2(C)O	/	-17.1%	/	-13.5%	/	/	/	/	/	/
CCn1nc(-c2ccccc2)nc2c(=O)n(C)c(=O)nc1-2	?	0.891µM*	0.891µM*	1.26µM*	-28.9%[57.1 µM]	-61.2*	1µM*	1.58µM*	-3.0%	-19.8%	CASP1 redox cat=0.794µM*;CASP7 redox cat=?
